# DUSP3 inh: inhibitors of human VHR1 phosphatase (DUSP3); recombinant VHR phosphatase, pNPP absorbance; AID 1654; inhibition, % at 13.3 µM; 0.52% of 290,000 active; P51452; in the data active = inhibition above about 50%
# PrPC surface inh: reduces human prion protein on the cell surface; 0.43% of 370,000 active; AID 720596; inhibition, % at 13.8 µM; cell surface PrPC, TR-FRET read-out; P04156; in the data active = inhibition above about 24%; note: 0% = median of the test wells and 100% = reference compound wells
# TcdB GH inh: TcdB glycohydrolase inhibition; P18177; TcdB glycohydrolase enzymatic assay, plate reader; inhibition, % at 9.99 µM; 0.24% of 350,000 active; AID 652162; in the data active = inhibition above about 10%
# PrPC TRFRET cf: cell surface PrPC inhibition, TR-FRET confirmation. shares compounds with PrPC surface inh. 65% of 1,500 active. AID 743200. cell surface PrPC level. inhibition, % at 13.8 µM; in the data active = inhibition above about 25%
# LD9 cytotox: counter-screen for PrPc inhibitors: cytotoxicity in LD9 cells. shares compounds with PrPC surface inh. luminescence viability. inhibition, % at 13.8 µM. 29% of 1,500 active; in the data active = inhibition above about 9.5%
# * hit, by the source's call; . = no result shown. Shown are actives, neighbours in structure and some others; about 0.82% of the full set was active somewhere.
SMILES,DUSP3 inh,PrPC surface inh,TcdB GH inh,PrPC TRFRET cf,LD9 cytotox
C[C@@H]1CN([C@H](C)CO)C(=O)c2cc(-c3ccc(F)cc3)cnc2O[C@H]1CN(C)C(=O)C1CCC1,.,.,0,.,.
CO[C@@H]1CN(C)C(=O)c2cc(NC(=O)C3CC3)ccc2OC[C@@H](C)N(C(=O)c2cnccn2)C[C@H]1C,.,.,0,.,.
C[C@@H]1CCCCO[C@H](CN(C)C)[C@@H](C)CN([C@@H](C)CO)C(=O)c2cc(NC(=O)CCC(F)(F)F)ccc2O1,.,.,1,.,.
COc1ccc(S(=O)(=O)N[C@H]2CC[C@H](CC(=O)O)O[C@@H]2CO)cc1,.,.,0,.,.
N#Cc1c(-c2cccs2)nc(SCc2ccc(Cl)cc2)[nH]c1=O,30,109*,0,119*,-7
Cc1ccc(S(=O)(=O)Nc2cccc3c2O[C@@H](CN(C)S(=O)(=O)c2ccccc2)[C@@H](C)CN([C@@H](C)CO)C3=O)cc1,.,.,-1,.,.
COC(=O)CSc1nc(Cc2ccccc2)nc2ccccc12,-1,68*,1,91*,-7
Cc1sc2ncnc(SCC(=O)Nc3ncccc3O)c2c1C,.,27*,1,32*,3
CC(=O)Nc1ccc(Nc2nc(-c3ccccc3)nc3ccccc23)cc1,12,30*,1,18,17*
Cc1ccc(CSC(Nc2ccc(F)cc2)=C(C#N)C#N)cc1,-12,33*,-1,36*,25*
CC(C)[C@@H](NC(=O)OC(C)(C)C)c1cc(C(=O)c2c(-c3ccccc3)[nH]c3ccccc23)c(N)s1,.,41*,-1,30*,-10
COc1ccc(CCNc2nc(C)nc3c2oc2ccccc23)cc1OC,6,11,.,.,.
CC(=O)Nc1ccc2[nH]c(C)c(CC=C(Cl)Cl)c(=O)c2c1,0,37*,.,54*,-3
COCCN(C(=O)c1cccc(N2C(=O)CCC2=O)c1)c1nc(-c2ccc([N+](=O)[O-])cc2)cs1,.,-8,0,.,.
CNC[C@@H]1Oc2ccc(NS(=O)(=O)c3c(C)noc3C)cc2C(=O)N([C@H](C)CO)C[C@H]1C,.,.,-1,.,.
CCS(=O)(=O)Nc1ccc2c(c1)C(=O)N(C)[C@H]1CC[C@H](CC(=O)Nc3ccc(Cl)cc3)O[C@@H]1CO2,.,.,-2,.,.
C[C@@H]1CCCCO[C@H](CN(C)Cc2ccc3c(c2)OCO3)[C@H](C)CN([C@H](C)CO)C(=O)c2cc(NS(=O)(=O)c3ccc(F)cc3)ccc2O1,.,.,0,.,.
Cc1cc(NC(=O)CSc2nc(C(C)C)nc3ccccc23)no1,-4,118*,.,124*,-14
COC(=O)C1CCN(C(=O)c2cc(-c3ccc(Cl)s3)nc3ccccc23)CC1,.,36*,2,33*,27*
CN(C)C(=O)C[C@H]1CC[C@@H]2[C@H](COC[C@H](O)CN2CC2CC2)O1,.,.,-2,.,.
CNCCc1ccc(OC)c(OC)c1,14,-3,0,.,.
COc1ccc2c3c([nH]c2c1)[C@H](CO)N(S(C)(=O)=O)CC31CN(C(=O)c2ccncc2)C1,.,.,0,.,.
Cc1ccc(CN2CCCCC(NC(=O)Nc3cccc(F)c3)C2=O)cc1 (configuration not stated),.,21,.,.,.
CCOc1ccccc1NC(=O)c1c(NC(=O)CCC(=O)O)sc2c1CCCCC2,17,5,2,.,.
CCCNC(=O)N1C[C@H](O)COC[C@H]2O[C@H](CC(=O)N[C@H]3CCN(Cc4ccccc4)C3)CC[C@@H]21,.,.,0,.,.
SMILES,DUSP3 inh,PrPC surface inh,TcdB GH inh,PrPC TRFRET cf,LD9 cytotox
CO[C@H]1CN(C)C(=O)c2cc(NC(=O)C3CC3)ccc2OC[C@H](C)N(C(=O)NC(C)C)C[C@@H]1C,.,.,-1,.,.
Cc1ccnc(NC(=O)Cc2ccc(-c3ccccc3)cc2)c1,10,35*,1,41*,8
CO[C@H]1CN(C)C(=O)c2ccc(NC(=O)Cc3ccccc3)cc2OC[C@@H](C)N(CC2CC2)C[C@@H]1C,.,.,-1,.,.
CCN(CC)C(=O)C1CCCc2c1[nH]c1ccc(Cl)cc21 (configuration not stated),-8,26*,1,7,-7
C=CCn1c(=O)c2ccccc2n2c(SCC(N)=O)nnc12,9,36*,.,35*,2
Cc1ccnc(NC(=O)CCS(=O)(=O)c2ccccc2)c1,16,2,1,.,.
COc1cc(N(C)C)ccc1C=c1c2ccccc2n2c1cc(-c1ccccc1)[n+]2C,.,31*,6,48*,68*
C[C@@H]1CN([C@H](C)CO)C(=O)Cc2cc(NS(=O)(=O)c3cn(C)cn3)ccc2O[C@@H]1CN(C)Cc1ccc(Cl)c(Cl)c1,.,.,0,.,.
C[C@H]1CN([C@@H](C)CO)C(=O)c2cc(NC(=O)Cn3cnnn3)ccc2O[C@H]1CN(C)Cc1ccncc1,.,.,1,.,.
CC1=NN(c2nc(-c3ccc(C)cc3)cs2)C(=O)C1N=Nc1cccc(C)c1 (configuration not stated),1,0,0,.,.
CCC(=O)N1CC[C@@H]2[C@H]1c1cc(-c3ccc(F)cc3)ccc1N(C)[C@@H]2CO,.,.,0,.,.
COc1ccc2nc3c(nc2c1)CCCC3,7,-12,1,.,.
C[C@H](CO)N1C[C@H](C)[C@H](CN(C)S(=O)(=O)c2ccccc2)OCCCC[C@H](C)Oc2ccc(NS(=O)(=O)c3cccs3)cc2C1=O,.,.,1,.,.
COc1ccccc1NC(=O)CCN1CCN(C)CC1,-23,4,1,.,.
COc1ccccc1-c1ccc2n(c1=O)C[C@@H]1[C@@H](CO)[C@H](C(=O)NC3CCC3)N(C(=O)NC(C)C)[C@H]21,.,.,0,.,.
COc1ccc(NC(=O)c2cc(-c3ccc(F)cc3C)n[nH]2)cc1OC,.,25*,-4,13,8
COc1ccccc1S(=O)(=O)N[C@H]1CC[C@H](CC(=O)NCc2cccc(F)c2)O[C@@H]1CO,.,.,1,.,.
Fc1ccc2[nH]c3c(N4CCc5ccccc5C4)ncnc3c2c1,20,26*,1,35*,20*
Cc1noc(C)c1NC(=O)Nc1cccc2c1O[C@@H](CN(C)C(=O)Nc1ccc3c(c1)OCO3)[C@H](C)CN([C@@H](C)CO)C2=O,.,.,-3,.,.
CN1C(=O)C(C)(C)c2cc(S(=O)(=O)N3CCCC(C(=O)Nc4ccc(Cl)cc4)C3)ccc21 (configuration not stated),21,81*,0,73*,4
CO[C@H]1CN(C)C(=O)c2ccc(NC(=O)NC(C)C)cc2OC[C@@H](C)N(Cc2ccccc2)C[C@H]1C,.,.,-1,.,.
Cc1csc(SC(C)C(=O)NCC(=O)Nc2ccc(F)c(F)c2F)n1 (configuration not stated),-1,-3,1,.,.
CCc1cc2cccc(C)c2nc1SCC(=O)Nc1nonc1C,10,31*,1,35*,-5
CC=Cc1ccc2n(c1=O)C[C@@H]1[C@@H](CO)[C@H](C(=O)NCCC)[C@H]2N1CC1CCCC1 (mixture of isomers),.,.,-1,.,.
Cc1nn2cc(-c3cccc(Cl)c3)cnc2c1Cl,6,2,0,.,.
Cc1noc(C)c1S(=O)(=O)Nc1ccc2c(c1)C(=O)N([C@H](C)CO)C[C@@H](C)[C@@H](CN(C)C(=O)NC1CCCCC1)OCCCC[C@@H](C)O2,.,.,0,.,.
C[C@@H]1CCCCO[C@H](CN(C)S(=O)(=O)c2cn(C)cn2)[C@@H](C)CN([C@@H](C)CO)C(=O)c2cc(NS(=O)(=O)c3ccccc3)ccc2O1,.,.,2,.,.
CS(=O)(=O)C1=C(O)C(=O)N(c2ccccc2)C1c1ccccc1 (configuration not stated),-12,4,.,.,.

# Screening data: PubChem, several laboratories
